Reference: ChEMBL document CHEMBL3988442, “University of Dundee, Small-Polar-MMV Screening Library” (2021)
Out of some 48,000 compounds screened, about 13,000 (27%) showed an effect of 50% or more. Some of the results follow.

Test system: Wolbachia pipientis
Test: Anti-Wolbachia Cell-Based Screen
Type: functional
Design: scale not given: in the data most compounds retested in dose-response had high values
Conditions: 5 µM

| SMILES | Percent Effect [%] |
| --- | --- |
| CN(C)C(=O)N1C[C@@H]2CC[C@H](C1)N(Cc1nnc(-c3ccccc3)o1)C2 | 137.1 |
| CC(C)[C@H]1CN(C(=O)CO)C[C@@H]1N(C)C | 109.8 |
| CCN1CC(CN2CCOCC2)Oc2ncccc2C1=O (configuration not stated) | 121.1 |
| COCCN1CCC2(C1)c1ccccc1S(=O)(=O)N2Cc1ccccc1.O=C(O)C(F)(F)F (configuration not stated) | 6.934 |
| COCCNC(C)c1ccc(-c2cccnc2)cc1 (configuration not stated) | -4.646 |
| O=C1[C@H]2CC[C@H](CN(Cc3ccccc3OC(F)F)C2)N1CC1CC1 | -16.02 |
| CC(C)C(NC(=O)Nc1ccc(F)cc1)C(=O)N(C)C (configuration not stated) | 92.8 |
| COc1ccc(-c2cc(C3CCOC3)c(C#N)c(N)n2)cn1 (configuration not stated) | -5.09 |
| COc1cccc(/C=C/CCN2CCCN(C(C)=O)CC2)c1 | 3.012 |
| Cc1nc2n(n1)CCN(S(=O)(=O)c1ccc(OC(F)(F)F)cc1)C2 | -10.24 |
| CCOCc1ccc(CNc2cncc(-n3cccn3)n2)cc1 | 106.2 |
| COc1ccc(C)cc1CC(=O)Nc1cc(C)n[nH]1 | 4.97 |
| Cn1nccc1-c1ccc2nc(C3CCN(CCO)CC3)nn2c1.O=C(O)C(F)(F)F | -15.06 |
| CCc1ccsc1C(=O)N1CCCN(Cc2cscn2)CC1 | 140.3 |
| O=C(C[C@@H]1COC[C@H]2CN(C(=O)c3ccccn3)C[C@@H]12)N1CCCC1.O=C(O)C(F)(F)F | 106.7 |
| CCC1CN(C(=O)Cc2coc(-c3ccccc3)n2)CCO1 (configuration not stated) | -15.78 |
| O=C(NCC(O)c1ccoc1)Nc1c(F)cccc1F (configuration not stated) | 35.5 |
| CC(Nc1ccn(Cc2ccccn2)n1)C(=O)NC(C)(C)C (configuration not stated) | 22.79 |
| Cc1cccc(CN2CCc3ncnc(NC4CCC4)c3CC2)n1.O=C(O)C(F)(F)F.O=C(O)C(F)(F)F | 78.48 |
| Cc1cc(CS(=O)(=O)N(C)C(C)c2ccc(F)cc2)on1 (configuration not stated) | -9.775 |
| CCOc1ncccc1CNC(=O)CN1CCCCCC1=O | -62.17 |
| Cc1cc(NS(=O)(=O)c2cnc3onc(C)c3c2)no1 | -3.715 |
| Fc1cnc(N2C[C@@H](OCC3CCOCC3)[C@H]3OCCC[C@H]32)nc1.O=C(O)C(F)(F)F | 83.11 |
| c1cnnc(N2CCC(c3nnc(Cn4ccnc4)n3C3CC3)CC2)c1 | -16.04 |
| Cc1cnc(NC(=O)N2CCOCC2)s1 | -16.98 |

| SMILES | Percent Effect [%] |
| --- | --- |
| Cc1ccccc1C1(C(=O)N2CCCC(n3cncn3)C2)CC1 (configuration not stated) | 122.4 |
| CC(C(=O)N(Cc1ccc(F)cc1)CC(F)(F)F)S(C)(=O)=O (configuration not stated) | 19.96 |
| CCn1cc(CN2CCN(C)C3(CCC(=O)N(CC4CC4)CC3)C2)cn1 (configuration not stated) | 0.5097 |
| CC1=C(c2ccc(C(C)C)cc2)S(=O)(=O)N=C1N1CCc2ccccc21 | 127.3 |
| CN(C)c1ncnc2c1CCN(c1cc(C(F)(F)F)ncn1)CC2 | -1.194 |
| Cc1nnc(N2CCN(C)C3(CCC(=O)N(CCO)CC3)C2)s1 (configuration not stated) | -2.989 |
| CCC(CN1CCCCC1)NC(=O)C1(c2cccc(F)c2)CC1.O=C(O)CC(O)(CC(=O)O)C(=O)O (configuration not stated) | 128.4 |
| Cc1ccc(C2(CN3CCN(Cc4cn(C)nc4C)CC3)CC2)cc1.Cl | 115.4 |
| O=C(C1CCOC1)N1C[C@H]2CN(Cc3cccnc3)C(=O)[C@H]2C1.O=C(O)C(F)(F)F (some centres not stated) | 101.2 |
| COCc1nc2cc(NCc3ccc(C)o3)ccc2o1 | -0.6949 |
| COc1ccc(-n2c(SCC(=O)O)nnc2-c2cn[nH]c2)cc1 | -10.86 |
| Cc1cc(C(=O)N2CCC(CCn3cccn3)CC2)c(C)o1 | -7.806 |
| O=C(NCc1ccco1)[C@H]1C[C@H]2OCC[C@H]2N(C(=O)c2ccco2)C1 | -11.04 |
| O=C(CC1CC1)NCc1cn2c(n1)CN(Cc1nccs1)CC2.O=C(O)C(F)(F)F | 17.65 |
| O=C(NCCNS(=O)(=O)C1CCCCC1)c1ccccc1 | 130.7 |
| CCS(=O)(=O)N1CCC2(CC1)CC[C@@]1(C(=O)N(C)C)CN(C)C[C@@H]21.O=C(O)C(F)(F)F | 4.402 |
| COc1ccccc1CN1C(=O)O[C@@H]2CN(CC3CC3)C[C@@H]21 | 6.078 |
| CN(Cc1ccc(Cl)s1)C(=O)NCCN1CCCCCC1=O | -12.97 |
| CN(Cc1nc(Cc2cccc(C(F)(F)F)c2)no1)C1CCOCC1 | 106.5 |
| CC(C)OCCCNC(=O)NC(C)c1ccc(-n2cncn2)cc1 (configuration not stated) | 21.75 |
| C[C@@H](NCc1cccc(Cl)c1)c1onc(-c2ccccc2)c1C(=O)O | -2.837 |
| COc1cccc(-c2n[nH]c3c2CN(C(=O)C2=C(C)OCCO2)CC3)c1 | 9.828 |
| Cc1nc2cc(=O)[nH]n2c(C)c1CNC(=O)C(C)(C)c1ccccc1 | -10.11 |
| O=C(Nc1ccccc1)[C@H]1O[C@H](CCN2CCNCC2)CC[C@@H]1O | 1.571 |
| COc1cccc(CN2C[C@@H](F)[C@@H](OCc3nc4cnccc4[nH]3)C2)c1 | -9.076 |

| SMILES | Percent Effect [%] |
| --- | --- |
| O=C(N1CCCCC1)N1CCCC1c1nnc2n1CCNC2 (configuration not stated) | 113 |
| CCOC(=O)c1sc(NC(=O)C(C)C)c(C#N)c1C | 157.4 |
| Cc1nccn1C1CCCN(C(=O)c2ccc3c(c2)CCC3)C1 (configuration not stated) | 108.9 |
| Cc1cc(C(=O)NCC2(N(C)C)CCCC2)c(C)n1-c1cccnc1 | 3.224 |
| CN(Cc1ccco1)[C@@H]1CN(C(=O)c2ccnnc2)[C@@H]2CCCO[C@H]12.O=C(O)C(F)(F)F | 0.1298 |
| CC(C)(O)CN1CCN(C(=O)COC2CCCCC2)CC1 | -14.17 |
| CCc1ccc(CN2C[C@@H](C(=O)O)[C@H](c3ccccc3OC)C2)o1 | -18.6 |
| Cc1cc(F)c(S(=O)(=O)NCc2ccnc(N(C)C)n2)cc1F | -5.146 |
| CN(C)CC1CN(C(=O)CCc2ccccc2)Cc2nccn2C1.O=C(O)C(F)(F)F (configuration not stated) | 96.55 |
| CC(O)CN1CCN(C(=O)c2cccc(CC#N)c2)CC1 (configuration not stated) | 0.248 |
| CNc1cncc(C2CCN(C(=O)c3coc(C)n3)CC2)n1 | 81.53 |
| O=S(=O)(c1ccccc1)N1C(CN2CCOCC2)[C@]2(O)CC[C@H]1CC2 (some centres not stated) | 83.09 |
| Cc1nc(C2CCCN2C(=O)CN(C)Cc2ccccc2)no1 (configuration not stated) | 10.99 |
| CCN1CCC(=O)N(C)Cc2cc(F)ccc21 | 110.2 |
| CS(=O)(=O)N1Cc2nccn2CC(CNC(=O)c2cccnc2)C1.O=C(O)C(F)(F)F (configuration not stated) | -1.051 |
| CN(C)S(=O)(=O)N1C[C@@H]2CC[C@H](C1)N(C/C=C/c1ccc(F)cc1)C2 | 19.59 |
| CC(NC(=O)NCCCc1n[nH]c(N)c1C#N)c1cccs1 (configuration not stated) | -7.784 |
| CSc1ccc(C(=O)C2CCCN(C(=O)CCCn3cncn3)C2)cc1 (configuration not stated) | 89.8 |
| CCOc1ccc(S(=O)(=O)NCCc2ccc(N(C)C)cc2)cc1C | 13.74 |
| Cn1ccc(C(=O)NC2CCC23CCN(Cc2nccs2)CC3)c1 (configuration not stated) | 125.2 |
| COCC1CC2(CCN(C(=O)c3ccc(F)c(Cl)c3)CC2)CO1 (configuration not stated) | -3.157 |
| CCOc1cccc(NCc2cnc(N3CCN(C)CC3)nc2)n1 | 6.944 |
| O=C(NCc1nnc2n1C(C(=O)NC1CC1)CC2)c1ccc(Cl)cc1Cl (configuration not stated) | 110.4 |
| CC(C)N(C)Cc1ncn2c1CN(S(=O)(=O)c1cccs1)CCC2.O=C(O)C(F)(F)F | 2.779 |
| COc1cccc(CNC(=O)Nc2ccc3[nH]nnc3c2)c1OC | -10.07 |

| SMILES | Percent Effect [%] |
| --- | --- |
| CCCc1nc(CN(CC)C(=O)c2ccc3ncsc3c2)no1 | -3.567 |
| CCOCC1CN(S(C)(=O)=O)Cc2ncn(CC3CC3)c21 (configuration not stated) | -5.705 |
| c1ccc(NCc2ccsc2)c(Cn2cncn2)c1 | 3.372 |
| Cc1cc(NC2CCN(CC3CCCO3)CC2)n2nc(C)c(C)c2n1 (configuration not stated) | 11.1 |
| Cc1ccc(-c2nc(CN3CCCC3Cn3cc(C)cn3)no2)cc1 (configuration not stated) | 3.147 |
| CC(NC(=O)NCC1(c2ccccc2)CCC1)c1nncn1C (configuration not stated) | 0.9782 |
| Cc1cccc(C(=O)Nc2cccc3c2CCCC3)n1 | -12.03 |
| Cc1ccnc(NC(=O)c2cc(C)oc2C)c1 | 11.88 |
| Cc1nc([C@@H]2C[C@@H]3CCN(C(=O)c4occc4C)C[C@H]3O2)no1 | -8.664 |
| Cc1nn(C)c2ncc(NC(=O)N(C)Cc3cc(Cl)cn3C)cc12 | -3.854 |
| CC(=O)Nn1ccc2c(nnc3c(-c4ccccc4)cnn32)c1=O | 95.62 |
| N#Cc1ccc(OCCNc2cccc(C(=O)N3CCOCC3)c2)cc1 | -3.52 |
| c1ccc(-c2cnc(CN3CCn4c(nnc4C4CC4)C3)o2)cc1 | -9.736 |
| O=C(NCC1CC1)c1nc(COc2ccc3c(c2)OCO3)no1 | 5.191 |
| O=S(=O)(CC1CCCCC1)NCc1ccnc(O)c1 | -10.25 |
| Cc1nccnc1N1Cc2cnc(CC(C)C)nc2C1 | -0.1537 |
| CCC(C)(NCC(N)=O)c1nccs1 (configuration not stated) | -7.734 |
| Cc1ncc2c(n1)CN(Cc1nnc(Cc3ccccc3)o1)CC2 | 5.635 |
| COc1c(CNC2CCOc3ccccc32)c(C(C)C)nn1C (configuration not stated) | -0.8821 |
| CN1CCOCC2(CCN(Cc3ccc[nH]3)CC2)C1.O=C(O)C(F)(F)F.O=C(O)C(F)(F)F | -3.282 |
| CC[C@H]1COCCN1C(=O)c1cnc(-c2ccccc2)nc1C | -84.76 |
| O=C(c1ccc(Cl)cc1)N1CCC(N2CCNC2=O)CC1 | 109.7 |
